The entries come from a sample that favours hits as a whole.
IDE exosite FP: displaces the probe from the exo-site of human IDE; P14735; purified IDE, FL-6b probe fluorescence polarization; stronger effect = lower value; z-score at 20 µM; 17,000 tested, 6.3% active; AID 1259349;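 active means z-score of -3 or lower, meaning strong loss of probe binding signal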;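 further: His-tagged human IDE residues 42-1019 made in E. coli with 30 nM FL-6b probe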
Starred values were filed as active, the others as inactive; ! = not confirmed by another sample.

SMILES	IDE exosite FP
COc1cccc(-c2ccc([C@H]3[C@@H](CO)N(C(=O)c4ccccn4)[C@H]3C#N)cc2)c1	-5.9*
CCC(=O)N1CCCCN2[C@H](CO)[C@H](c3ccc(/C=C/c4ccccc4)cc3)[C@H]2C1	-3.1*
COc1cccc(C#Cc2ccc([C@@H]3[C@H](CO)N4C(=O)CN(C(C)=O)C[C@@H]34)cc2)c1	-15*
O=C(C[C@@H]1C[C@@H]2c3cc(NC(=O)C4CCC4)ccc3O[C@@H]2[C@H](CO)O1)NC1CCCC1	-0.69
N#C[C@H]1[C@H](c2ccc(-c3cccc(F)c3)cc2)[C@@H](CO)N1S(=O)(=O)c1cccc(F)c1	1.7
COc1cccc(-c2ccc([C@@H]3[C@@H](CO)N4CCCCN(S(=O)(=O)c5cn(C)cn5)C[C@H]34)cc2)c1	1.4
C/C=C/c1ccc2c(c1)[C@@H]1[C@@H](CCN1S(=O)(=O)c1ccccc1OC)[C@H](CO)N2C	-0.095
COCC(=O)N1CC(=O)N2[C@H](CO)[C@H](c3ccc(C#CC4CCCC4)cc3)[C@@H]2C1	1.4
N#C[C@H]1[C@H](c2ccc(C#Cc3ccccc3F)cc2)[C@@H](CO)N1C(=O)C1CCOCC1	-5.9*
CNC[C@H]1Oc2ncc(-c3cncnc3)cc2C(=O)N([C@@H](C)CO)C[C@H]1C	-1.5
CO[C@@H]1CN(C)C(=O)c2ccc(NS(=O)(=O)CC(F)(F)F)cc2OC[C@@H](C)N(C(=O)NC(C)C)C[C@@H]1C	-0.67
O=C(c1cccnc1)N1CCCCN2[C@@H](CO)[C@@H](c3ccc(C#Cc4cccnc4)cc3)[C@@H]2C1	0.38
C[C@H]1CN([C@@H](C)CO)C(=O)c2ccccc2-c2ccccc2CO[C@@H]1CN(C)C(=O)Nc1ccnc(N2CCOCC2)c1	-0.98
O=C(C1CCOCC1)N1CC(=O)N2[C@H](C1)[C@H](c1ccc(Br)cc1)[C@@H]2CO	3.1
O=C(C[C@@H]1C[C@@H]2c3cc(NS(=O)(=O)c4ccccc4)ccc3O[C@@H]2[C@H](CO)O1)NCC(F)(F)F	0.54
COc1ccccc1-c1ccc([C@H]2[C@@H](CO)N3CCCCN(Cc4ccncc4)C[C@H]23)cc1	-8.9*
COc1ccc(C#Cc2ccc([C@@H]3[C@H]4CN(C(C)=O)CC(=O)N4[C@H]3CO)cc2)cc1	2.8
Cn1cnc(S(=O)(=O)N2CCCCN3[C@H](CO)[C@@H](c4ccc(-c5ccccc5F)cc4)[C@H]3C2)c1	2.5
C[C@H](O)C#Cc1ccc([C@@H]2[C@H](CO)N3CCCCN(C(=O)c4cccc(F)c4)C[C@@H]23)cc1	3.7
Cc1ccccc1-c1ccc([C@@H]2[C@@H](CO)N3CCCCN(C(=O)Nc4ccccc4)C[C@@H]23)cc1	1.2
CCCC(=O)N1CC2(CN(Cc3nccs3)C2)c2c([nH]c3cc(OC)ccc23)[C@@H]1CO	-0.22
COc1ccc(C[C@@H]2CCn3cc(nn3)COCCCNC2=O)cc1	0.88
C[C@@H]1CC=CC[C@H](c2ccc3c(c2)OCO3)NC(=O)[C@H](C)N(C)C(=O)c2ccccc2O1 (mixture of isomers)	-0.33
CCC(=O)N1CC2(CCN(Cc3ccc(Cl)cc3)CC2)c2c(n(C)c3cc(OC)ccc23)[C@H]1CO	-1.2
N#C[C@@H]1[C@H](c2ccccc2-c2cccc(F)c2)[C@H](CO)N1C(=O)C1CCC1	2.9
SMILES	IDE exosite FP
CCCNC(=O)N1CC(=O)N2[C@H](C1)[C@@H](c1ccc(-c3cccc(C)c3)cc1)[C@@H]2CO	-15*
COc1ccc(-c2ccc([C@H]3[C@@H](CO)N4C(=O)CN(C(=O)Cc5ccccn5)C[C@@H]34)cc2)cc1	0.65
O=C(c1ccc2c(c1)OCO2)N1CC(=O)N2[C@H](C1)[C@H](c1ccc(C#Cc3ccccc3)cc1)[C@@H]2CO	-3.5*
CCC(=O)N1CC(=O)N2[C@H](C1)[C@@H](c1ccc(C#Cc3cccc(OC)c3)cc1)[C@@H]2CO	-6.5*
CC(=O)N(C)C[C@H]1[C@H](c2ccc(-c3ccc(F)cc3)cc2)[C@@H](CO)N1C(C)=O	1.3
O=C(c1cnccn1)N1CC(=O)N2[C@H](CO)[C@@H](c3ccc(C4=CCCCC4)cc3)[C@H]2C1	0.26
O=C1N[C@H](c2ccccc2)COCn2nncc2CC[C@H]1Cc1ccccc1	1.3
COc1ccc(NC(=O)N2CC(=O)N3[C@H](C2)[C@@H](c2ccc(C4=CCCC4)cc2)[C@@H]3CO)cc1	1.4
CCS(=O)(=O)N1[C@H](CO)[C@@H](c2ccc(C#CCC3CCCC3)cc2)[C@@H]1C#N	-0.39
CCCC#Cc1ccc([C@H]2[C@@H](CO)N3CCCCN(Cc4cncnc4)C[C@H]23)cc1	-1.8
COc1cccc(-c2ccc(C3[C@H]4CNC[C@@H]3N4C(=O)NC3CCCCC3)cc2)c1 (stereo partly specified)	-3.8*!
CC(C)[C@@H]1CCc2cnnn2COC[C@H](Cc2ccccc2)NC1=O	-0.78
Cc1cccc(-c2ccc([C@@H]3[C@H]4CN(C(=O)Cc5ccccn5)CC(=O)N4[C@H]3CO)cc2)c1	-15*
CO[C@@H](CN(C)C(=O)C1CCOCC1)[C@H](C)CN([C@H](C)CO)S(=O)(=O)c1ccccc1	0.31

Source: PubChem BioAssay (Broad Institute)
